Most compounds without a hit are left out; they make up all but 2.4% or so of the library.
TDP1 block = blocks human tyrosyl-DNA phosphodiesterase 1. Potency, µM (doses to about 130 µM), for the others: at the top dose activity change, negative = inhibition, actives largely listed as inhibitors. recombinant TDP1, AlphaScreen DNA substrate cleavage. AID 485290. hit rate 0.28% among 350,000; further: on the % scale 0 is the no-effect control and ±100 the full control effect; nearly all actives have a fitted effect of over 40% in size
Target sequence (Q9NUW8 whole entry, looked up): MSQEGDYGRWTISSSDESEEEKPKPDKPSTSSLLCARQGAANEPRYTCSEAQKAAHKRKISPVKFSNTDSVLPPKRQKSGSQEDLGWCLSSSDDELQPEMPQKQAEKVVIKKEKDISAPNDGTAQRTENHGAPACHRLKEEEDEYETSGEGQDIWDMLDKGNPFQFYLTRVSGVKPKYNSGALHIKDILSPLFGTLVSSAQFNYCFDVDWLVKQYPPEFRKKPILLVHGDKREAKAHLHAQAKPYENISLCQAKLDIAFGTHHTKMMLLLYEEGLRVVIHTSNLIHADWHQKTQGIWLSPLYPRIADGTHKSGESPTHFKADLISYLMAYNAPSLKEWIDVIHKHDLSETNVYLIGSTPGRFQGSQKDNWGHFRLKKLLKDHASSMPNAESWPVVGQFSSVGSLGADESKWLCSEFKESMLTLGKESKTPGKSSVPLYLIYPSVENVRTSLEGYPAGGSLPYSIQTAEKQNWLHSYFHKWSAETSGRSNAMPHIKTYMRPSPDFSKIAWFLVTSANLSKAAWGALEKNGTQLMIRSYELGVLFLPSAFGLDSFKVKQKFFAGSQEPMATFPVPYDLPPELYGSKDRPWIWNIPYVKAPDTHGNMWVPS
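Here, a 5' biotin and 3' phosphotyrosine-FITC DNA oligonucleotide reports Tdp1 activity: intact substrate bridges AlphaScreen beads, while cleavage leaves a 3' phosphate and drops signal. All incubations at room temperature.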
FEN1 inhibitor = inhibitors of human flap endonuclease 1; P39748; hit rate 0.35% among 390,000; Recombinant FEN1 flap cleavage, fluorescence, 15 min; Potency, µM (titrated, usually from 114 µM), for the others: at the highest dose activity change, negative = inhibition, hits mostly inhibitors; further: on the % scale 0 is the no-effect control and ±100 the full control effect; nearly all actives have a fitted effect of over 65% in size
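With each library titrated from low to high concentration, compounds met 10 nM FEN1 for 15 min at room temperature before 50 nM substrate was added; readings at 0 and 15 min fed four-parameter Hill curve fits.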
Pol beta inh = DNA polymerase beta (human) inhibition; Pol beta primer extension/strand displacement, fluorescence kinetic; Potency, µM (series often up to 114 µM), inactives show at the top dose activity change, negative = inhibition, usual class: inhibitors; hit rate 1.3% among 340,000; further: on the % scale 0 is the no-effect control and ±100 the full control effect
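Preincubation: enzyme (10 nM) with compound, 15 min, RT. Reaction: substrate added to 50 nM final. Reads: 0 and 10 min. Analysis: normalized, Hill fit.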
POLI inh = inhibitors of human DNA polymerase iota; Pol iota fluorescent replication assay, 10 min; hit rate 1% among 390,000; AID 588590; Q9UNA4; Potency, µM (titrated, usually from 115 µM), without a hit: at the highest dose activity, negative = inhibition, usual class: inhibitors
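Pol iota at 10 nM preincubated 15 min with compounds at room temperature; reaction started with fluorescent substrate, 50 nM final. Fluorescence read kinetically at 0 and 10 min; buffer-only wells as negative control.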
Pol eta inh = inhibitors of human DNA polymerase eta. Q9Y253. recombinant Pol eta, fluorescent DNA replication assay. Potency, µM (titrated, usually from 114 µM), for inactives: at the highest dose activity change, negative = inhibition, hits mostly inhibitors. hit rate 1.2% among 390,000. AID 588591; further: on the % scale 0 is the no-effect control and ±100 the full control effect
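Fluorescent replication assay: 50 nM final substrate added after a 15 min room-temperature compound preincubation with 10 nM enzyme. Signal taken at 0 min and again at 10 min.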
POLK inh = inhibitors of human DNA polymerase kappa; Q9UBT6; purified Pol kappa, fluorescent DNA synthesis assay, 10 min; Potency, µM (titrated, usually from 107 µM), without a hit: top-dose activity, negative = inhibition, hits mostly inhibitors; hit rate 0.53% among 400,000; further: on the % scale 0 is the no-effect control and ±100 the full control effect
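10 nM Pol kappa preincubated 15 min at room temperature with compounds, then reaction started with substrate at 50 nM final. Fluorescence read kinetically at 0 and 10 min; buffer-only wells served as negative control.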
An asterisk follows results filed as active; ? = inconclusive; . = not tested or not shown; [ ] = remark or other dose. The call rests on the fitted dose curve; in most records, active means well fitted curve in the direction sought with a large enough effect; inconclusive means small, poorly fitted or top-dose-only effect, or another doubt; inactive means no such curve, though single readings can be large; an effect the other way counts as inactive or inconclusive. Potency means the concentration at half of the fitted maximal effect.

SMILES	TDP1 block	FEN1 inhibitor	Pol beta inh	POLI inh	Pol eta inh	POLK inh
CCn1cc(C(=O)N2CCN(c3cc(Cl)ccc3C)CC2)c(=O)c2cc(S(=O)(=O)N3CCCCC3)ccc21	2%	2%	10%	?	-2%	2%
O=C1c2ccccc2-c2onc3ccc(NCc4ccco4)c1c23	79µM*	8.9µM*	?	?	?	-26%
O=C(Cc1cccs1)Nc1ccc(F)cc1F	0%	-6%	-9%	-22%	79µM*	-38%
CCOC(=O)c1cnn(-c2nc(SC)nc3sc4c(c23)CCC4)c1N	-4%	-3%	10µM*	?	?	-15%
O=C(COC(=O)c1ccc(NS(=O)(=O)c2cccs2)cc1)Nc1nc2c(F)c(F)c(F)cc2s1	5%	-32%	28µM*	40µM*	20µM*	?
O=C(CSc1nnc(-c2ccco2)c(-c2ccco2)n1)Nc1ccccc1	.	?	-121%	5µM*	2.8µM*	20µM*
O=C(O)CCC(=O)Nc1ccc(-c2nnc(-c3ccco3)o2)cc1	2%	-3%	10%	-11%	-14%	3%
Brc1ccc(C2=CC(c3cccs3)n3ncnc3N2)cc1 (stereo unspecified)	6%	-23%	50µM*	?	?	-24%
COc1cc2c(NC3CCN(C)CC3)nc(N3CCCN(C)CC3)nc2cc1OCC1CCCCN1 (stereo unspecified)	.	20µM*	.	?	.	?
CC1(OC(=O)c2cnc3ccccc3n2)C(=O)C=C2C=C(C3CC3)OC=C2C1=O (stereo unspecified)	1%	.	.	.	.	.
CC(C)=C1C(=O)NN(c2ccc(F)c(Cl)c2)C1=O	3%	-19%	?	?	-7%	25µM*
O=C(CSc1nc2cccnc2n1Cc1ccccc1)NCc1ccco1	-2%	6%	?	-1%	?	-25%
CC(=O)NC1=C(C#N)CCC1	.	4%	.	17%	.	10%
COc1ccc(CNC(=O)Cc2c(C)c3cc4c(C)coc4c(C)c3oc2=O)cc1OC	0%	-17%	11%	-7%	-9%	9%
Cc1cc(NC(=O)c2ccc(S(=O)(=O)N3CCc4ccccc43)cc2)no1	6%	-17%	50µM*	?	-20%	-2%[60.1 µM]
O=C(Nc1ccc2c(c1)OCO2)c1cccc2c1C(=O)N(Cc1cccnc1)C2	.	-32%	40µM*	?	?	-12%
C#CCOCCOCCOCCNc1nc(N2CCN(C(=O)Cn3cc(CCCN=C(N)N)nn3)CC2)nc(N2CCN(C(=O)[C@H](C)n3cc(CCCN=C(N)N)nn3)CC2)n1	-1%	0%	40µM*	?	-15%	?
COc1ccc(CNS(=O)(=O)c2ccc(C(=O)N(C)C)s2)cc1	6%	1%	-16%	0%	2%	-12%[60.1 µM]
CCN(CC)c1ccc(N=Cc2ccc([N+](=O)[O-])o2)cc1	11%	-24%	?	16µM*	?	?
CCCCn1c(N)c(N(CC(C)C)C(=O)c2oc3ccc(Br)cc3c2C)c(=O)[nH]c1=O	.	0%	.	?	79µM*	-9%
O=C(c1ccc2c(c1)N(Cc1ccccc1)C(=O)c1ccccc1S2(=O)=O)N1CCc2ccccc21	1%	-16%	20%	26%	.	-2%
O=C(Nc1nnc(S(=O)(=O)N2CCc3ccccc32)s1)c1cccc(Cl)c1	1%	20%	4%	14%	89µM*	-18%
CCc1c2c(nc3cccc(SC)c13)COC2	6%	.	.	.	.	.
COCCCCOc1cc2nc(N3CCCN(C)CC3)nc(NC3CCN(C)CC3)c2cc1OC	.	45µM*	.	24%	.	-3%
O=C(COc1ccccc1)Nc1sc2c(c1C(=O)NCc1cccnc1)CCCC2	-3%	9%	35µM*	?	?	-13%
SMILES	TDP1 block	FEN1 inhibitor	Pol beta inh	POLI inh	Pol eta inh	POLK inh
CC1CCN(S(=O)(=O)c2ccc(NC(=O)C3CSC4(C)CCC(=O)N34)cc2)CC1 (stereo unspecified)	.	1%	.	?	20µM*	-28%
CC(C)(C)c1ccc(C(=O)C[n+]2cc(Br)cc(Br)c2)cc1	.	-4%	.	10%	.	6%
O=C(OCCSCCOC(=O)C1CC=CCC1)C1CC=CCC1 (stereo unspecified)	.	-1%	.	62%	-5%	-17%
COc1ccc(C(CC(=O)N2CCN(c3ccccc3)CC2)c2c(OC)cc(OC)c3c(-c4ccccc4)cc(=O)oc23)cc1 (stereo unspecified)	.	.	8.9µM*	.	.	.
O=C(/C=C/c1ccco1)NCC(=O)N/N=C/c1ccc(Cl)cc1	0%	-9%	2%	-24%	-10%	-13%
Nc1cc(=O)[nH]c(SCC(=O)Nc2ccc3c(c2)CCC3)n1	-6%	4%	?	68%	-13%	-2%
CCc1cc2c(cc3c(=O)n(CC(=O)NC4CCC(C)CC4)ncn32)s1 (stereo unspecified)	-2%	-4%	-30%	26%	-11%	-1%
O=C(COc1ccc(Cl)cc1)OCc1cc(=O)n2nc(-c3cccs3)sc2n1	-1%	-5%	25µM*	?	?	-22%
COCCCNC(=O)c1ccc(Cn2c(=O)c3ccccc3n(CC(=O)Nc3c(C)cccc3C)c2=O)cc1	5%	2%	50µM*	89µM*	-11%	-32%
Cc1ccc(C(=O)Nn2cnnc2)cc1S(=O)(=O)N1CCOCC1	-1%	5%	7%	-20%	-3%	6%
CS(=O)(=O)/C=C/c1nc(Nc2cc(F)cc(F)c2)c2ncn(CC(F)F)c2n1	1%	.	.	.	.	.
CC1(OC(=O)c2cccs2)C(=O)C=C2C=C(c3ccsc3)OC=C2C1=O (stereo unspecified)	4%	.	.	.	.	.
Cc1ccc2c(=O)cc(C(=O)Nc3c(C(=O)c4ccc(F)cc4)oc4ccccc34)oc2c1C	-2%	4%	17%	-11%	7%	10%
Nn1cnnc1N/N=C/c1ccc(Cl)cc1Cl	.	?	-3%	11µM*	-8%	1%
COc1ccc(NC(=O)CSc2ccc(-c3ccco3)nn2)cc1	-9%	-7%	32µM*	?	?	-22%

Source: PubChem BioAssay (National Center for Advancing Translational Sciences (NCATS))
